Experimental data taken from PubChem BioAssay.
Where “and” joins values, the source holds several entries; their conditions need not be identical. Identical values can stand only once. Calls of active or inactive are those of the source.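 How the source made its calls, unless noted: active means compounds whose cell count with miR-34 switched on is under 0.7 times the count with it off; inactive means the rest.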

Assays:
[1] = stimulators of nuclear beta-catenin in C2C12, primary screen, imaging, WNT3A-conditioned medium, mouse C2C12, NPC library (AID 1117326; in the data active means nuclear beta-catenin stimulation mostly above about 4.2%, no sharp cut-off; inactive means mostly below about 10%; further: reference of the scale not given here); details: stronger effect = higher value
[2] = stimulators of insulin release from INS-1E, primary screen, cell-based, 5 mM glucose, NPC library (AID 1117329;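 active means compound raises insulin release from rat beta cells at 5 mM glucose, no numeric limit stated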; further: reference of the scale not given here); details: rat INS-1E insulin secretion, at 10 µM, stronger effect = higher value
[3] = growth inhibition of GSK3B-pretreated HCT116 cells – cell-based, CellTiter-Glo, 0.2 to 20 µM (AID 1117336;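 active means compounds lowering colon cancer cell viability after pretreatment blocking the GSK3B kinase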); details: HCT116 viability after GSK3B inhibitor, at 20 µM, stronger effect = higher value
[4] = inhibition of endothelial tube formation, primary screen, imaging, VEGF stimulated, CD31 staining, tube area, NPC library (AID 1117340;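 active means compound that reduces growth-factor-driven endothelial tube area in a mixed cell culture, no cutoff stated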); details: VEGF-stimulated ADSC/ECFC co-culture, at 10 µM, stronger effect = higher value
[5] = glucagon-like peptide 1 release enhancers, primary assay, NCI-H716 cell line, NPC library (AID 1117341;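 active means compound raises GLP1 secretion from the human gut endocrine cells, with no numeric limit stated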; further: reference of the scale not given here); details: NCI-H716 cells, at 10 µM, stronger effect = higher value
[6] = HCT116 colon cancer cell growth inhibition, primary screen, CellTiter-Glo luminescence, NPC library (AID 1117342;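 active means compounds that lower survival of HCT116 colon cancer cells in the luminescence readout, no numeric limit stated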); details: at 20 µM (top of the series)
[7] = CellTiter-Glo luminescent readout of SW480 viability loss, NPC library primary (AID 1117343;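 active means compounds that lower viability of the colon cancer cells in the luminescence readout, with no numeric limit stated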); details: CellTiter-Glo luminescence; at 20 µM (top of the series) unless noted
[8] = decreased DLD-1 cellular survival, CellTiter-Glo luminescent readout, NPC compound collection, primary HTS (AID 1117346;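 active means compounds that lower survival of DLD-1 colon cancer cells in the luminescence readout, no cutoff given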); details: DLD-1 viability, CellTiter-Glo luminescence; at 20 µM (top of the series)
[9] = sensitizers of A549 cells to miR-34 induction, primary screen, imaging, A549 dox-inducible miR-34, nuclei and caspase counts (AID 1347080); details: A549 miR-34 inducible, Hoechst nuclei count, 48 h
[10] = phospholipid biosynthesis inhibitors in animal cells, primary screen, cell-based, LOPAC library, screen 4 (AID 1347384; call rule not given here); details: phospholipid biosynthesis inhibition screen, at 10 µM
[11] = viability rescue of complex I mutant cybrids, primary screen, cell-based, galactose medium, ATP luminescence (AID 1645843;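 active means z-score of at least 1.8 in each of two replicates, scored against plate mean and spread of sample wells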;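 further: positive z means more ATP and so rescue of galactose-driven cybrid death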); details: complex I mutant cybrid cells, 72 h, stronger effect = higher value
[12] = survival rescue of mitochondrial mutant cells in low glucose, primary screen, MELAS cybrids, Rieske KO mouse fibroblasts, CellTiter-Glo (AID 1508586;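 active means mean z-score across replicates of 1.96 or higher in either the MELAS or the Rieske mutant cell line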;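 further: z relative to plate mean and SD of compound and empty wells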)
[13] = liver-stage malaria parasite growth inhibition, primary screen, cell-based, HepG2, luciferase luminescence, HepG2 viability (AID 624349; in the data active means parasite load remaining mostly below about 12%, no sharp cut-off; inactive means mostly above about 10%;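 further: 100% = mean of DMSO negative control wells on the same plate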); details: P. berghei liver stage in HepG2, luciferase luminescence, concentration not given here; parasite load remaining: stronger effect = lower value; viability: measured here: HepG2 viability without parasites
[14] = stronger effect = lower value, cell number ratio, induced over uninduced
[15] = measured here: relative caspase fold change +Dox/-Dox
[16] = measured here: total cells with miR-34 induction, stronger effect = lower value
[17] = measured here: total cells without miR-34 induction
[18] = MELAS cybrid survival, CellTiter-Glo 48 h, stronger effect = higher value
[19] = Rieske KO mouse fibroblast survival, CellTiter-Glo 72 h

Row | Structure (SMILES) | nuclear beta-catenin stimulation ([1]; at 10 µM) | nuclear beta-catenin stimulation ([1]; stimulation, at 2 µM) | insulin secretion stimulation [2] | viability decrease [3] | tube area decrease [4] | GLP1 secretion stimulation [5] | inhibition of viability [6] | viability decrease (inhibition) [7] | viability decrease (inhibition) [8] | fold change [9, 14] | fold change [9, 15] | cell count [9, 16] | cell count [9, 17] | outcome [10] | z-score [11] | z-score [12, 18] | z-score [12, 19] | parasite load remaining [13] | viability [13]
1 | C[C@]12CCC(=O)C=C1CC[C@@H]1[C@@H]2CC[C@@]2(C)[C@H]1CC[C@]2(O)C(=O)CO | 0.3% (inactive) | -0.1% | -1.7% (inactive) | -3.9% (inactive) | 5.4% (inactive) | 1.1% (inactive) | 25.1% (inactive) | 12.3% (inactive) | -6.8% (inactive) | 1 (inactive) | 0.913 | 8610 | 8590 | inactive | 0.435 (inactive) |  |  |  | 
2 | Nc1cc(=O)[nH]c(N)n1 | 1.3% (inactive) | 1.3% | -1.5% (inactive) | 7.7% (inactive) | -14.1% (inactive) | -2.3% (inactive) | -16.3% (inactive) | 71.1% (active) | 13.6% (inactive) | 0.958 (inactive) | 1.28 | 9880 | 10300 | inactive | 0.355 (inactive) |  |  |  | 
3 | CCN(CC)CCCN(c1ccccc1)C1Cc2ccccc2C1 | -1.7% (inactive) | -1.3% | 32.5% (active) | 33.8% (inactive) | 22.2% (inactive) | -4.5% (inactive) | 50.6% (active) | 53.5% (active) | 32.5% (inactive) | 1.07 (inactive) | 1.01 | 8050 | 7530 | inactive | -1.11 (inactive) |  |  |  | 
4 | CCn1c(=O)c2c(nc(C=Cc3ccc(OC)c(OC)c3)n2C)n(CC)c1=O | -0.2% (inactive) | -0.6% | -0.7% (inactive) | -2.3% (inactive) | 14.4% (inactive) | -3% (inactive) | -3.5% (inactive) | 4.6% (inactive) | -22% (inactive) | 0.891 (inactive) | 0.866 | 8640 | 9700 |  |  | 0.103 (inactive) | 0.0933 |  | 
5 | O=C(O)CP(=O)(O)O | 4.8% (inactive) | 3.8% | 0.7% (inactive) | -14.8% (inactive) | -4.7% (inactive) | 0.3% (inactive) | -1.37% (inactive) | 10.9% (inactive) | -7.2% (inactive) | 0.969 (inactive) | 1.06 | 9620 | 9930 | inactive | 1.15 (inactive) |  |  |  | 
6 | COC(=O)C1=C(C#N)NC(C)=C(C(=O)OC(C)C)C1c1cccc([N+](=O)[O-])c1 (stereo unspecified) | -1.3% (inactive) | 2.3% | -0.1% (inactive) | 9.8% (inactive) | 9.9% (inactive) | -3.9% (inactive) | 56.2% (active) | 65.8% (active) | 29.6% (active) | 0.976 (inactive) | 0.643 | 7820 | 8010 |  |  | -0.465 (inactive) and 0.607 (inactive) | 0.162 and 0.638 |  | 
7 | COC(=O)C(c1ccccc1Cl)N1CCc2sccc2C1 (stereo unspecified) | 0.3% (inactive) | -0.7% | 1.9% (inactive) | 30.5% (inactive) | 1.2% (inactive) | 3.9% (inactive) | 52.7% (active) | 18.6% (inactive) | 48.7% (inactive) | 0.927 (inactive) | 0.912 | 7680 | 8290 |  |  | -0.416 (inactive) | 0.984 |  | 
8 | Nc1c(CC(=O)O)cccc1C(=O)c1ccccc1 | 0.8% (inactive) | 0.5% | -0.2% (inactive) | -2.3% (inactive) | -6.1% (inactive) | 2.5% (inactive) | 0.4% (inactive) | 0.2% (inactive) | -11.2% (inactive) | 0.914 (inactive) | 0.966 | 7840 | 8580 |  |  | -0.237 (inactive) | -0.172 |  | 
9 | C(=C\c1ccccc1)/CN1CCN(C(c2ccccc2)c2ccccc2)CC1 | 1.7% (inactive) | 0.3% | -1.8% (inactive) | 88.8% (active) | 26.3% (inactive) | -2.7% (inactive) | 84.4% (active) | 97.3% (active) | 99.3% (active) | 0.969 (inactive) and 0.928 (inactive) | 1.77 and 1.18 | 7700 and 8780 | 7950 and 9460 | inactive | -0.01 (inactive) | 0.0624 (inactive) | -0.105 | 32.6% (inactive) and 111% (inactive) | 52.6% and 87.5%
10 | N[C@@H](CC(=O)O)C(=O)O | 0% (inactive) | -0.6% | 1.3% (inactive) | 7.1% (inactive) | -11.9% (inactive) | -0.5% (inactive) | 1.9% (inactive) | -18.5% (inactive) | 1.6% (inactive) | 1 (inactive) | 1.56 | 10800 | 10700 | inactive | 0.255 (inactive) |  |  |  | 
11 | OCCN1CCN(CC/C=C2/c3ccccc3Sc3ccc(C(F)(F)F)cc32)CC1 | -1.3% (inactive) | 14.5% | 10.7% (inactive) | 120% (active) | 88.3% (active) | 69.1% (active) | 126% (active) | 167% (active) | 102% (active) | 1.1 (inactive) | 1.38 | 6940 | 6310 | inactive | -1.04 (inactive) |  |  | 69.9% (inactive) | 81%
12 | NC1[C@H]2CN(c3nc4c(cc3F)c(=O)c(C(=O)O)cn4-c3ccc(F)cc3F)C[C@@H]12 (stereo partly specified) | -0.6% (inactive) | 0.5% | 17.5% (inactive) | 64.3% (active) | 26.1% (inactive) | -0.1% (inactive) | 58.4% (active) | 82.9% (active) | 58.6% (active) | 1.35 (inactive) | 1.08 | 3150 | 2330 | inactive | 2.21 (active) |  |  |  | 
13 | CC1=C(CC(=O)O)c2cc(F)ccc2/C1=C\c1ccc(S(C)(=O)=O)cc1 | 0.1% (inactive) | -0.8% | -1.1% (inactive) | 39.5% (inactive) | 7.6% (inactive) | -0.4% (inactive) | 66.3% (active) | 88.7% (active) | 90.1% (active) | 0.998 (inactive) | 1.86 | 9240 | 9260 | inactive | 0.795 (inactive) |  |  |  | 
14 | O=C1NC(=O)[C@@]2(CCOc3ccc(F)cc32)N1 | -1.1% (inactive) | 0.6% | 1.1% (inactive) | -5.9% (inactive) | -2.4% (inactive) | 0% (inactive) | 4.6% (inactive) | -5.9% (inactive) | -7.9% (inactive) | 0.973 (inactive) | 1.69 | 9980 | 10300 | inactive | 0.695 (inactive) |  |  |  | 
15 | CCC(=O)c1ccc2c(c1)N(CCCN(C)C)c1ccccc1S2 | 0.3% (inactive) | -0.2% | 33.8% (active) | 24.5% (inactive) | 48.9% (active) | -2.4% (inactive) | 46.9% (inactive) | 65.1% (active) | 20.4% (inactive) | 0.872 (inactive) | 0.831 | 1900 | 2180 | inactive | -1.19 (inactive) |  |  |  | 
